Inconclusive results are not listed. Where a call stands in place of a potency, no number is given. The source made the active and inactive calls. The call rests on the fitted dose curve; in most records, active means well fitted inhibition curve with a large enough effect; inconclusive means small, poorly fitted or top-dose-only effect; inactive means flat fitted curve, though single readings scatter.
tested on: CRL-7250; assay: qHTS assay to identify novel small-molecules to repurpose for Merkel cell carcinoma treatment (AID 1296009); conditions: MCC and control cell lines, CellTiter-Glo viability, 72 h; series mostly up to 92 µM; further: nearly all actives have a fitted effect of over 60% in size
Method in brief: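 After compound transfer in DMSO, plates were kept 72 hr at 37 degree celsius. Luminescent ATP signal from CellTiter-Glo served as viability measure, normalized against DMSO and no-cell controls.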

Row | Structure (SMILES) | Potency | outcome
1 | COc1ccc(C2(O)c3c(ccc4c3OC(C)(CCC=C(C)C)C=C4)NC(=O)C2OC)cc1 (configuration not stated) | inactive | 
2 | O=C(Cn1c2ccccc2c2nc3n(c(=O)c21)CCS3)N1CCCC1 | inactive | 
3 | CC1C2=CC(=O)OC2(O)CC2C1C(O)CC1C(C)(CO)CCCC21C (configuration not stated) | inactive | 
4 | C[C@@H]1O[C@@H](O[C@@H]2[C@@H](O[C@@H]3O[C@@H](C)[C@H](O[C@@H]4OC[C@H](O)[C@H](O[C@@H]5OC[C@@H](O)[C@H](O)[C@H]5O)[C@H]4O)[C@@H](O[C@@H]4OC[C@](O)(CO)[C@H]4O)[C@H]3O)[C@H](OC(=O)[C@]34CCC(C)(C)C[C@H]3C3=CCC5[C@@]6(C)C[C@H](O)[C@H](O[C@@H]7O[C@H](CO[C@@H]8OC[C@H](O)[C@H](O)[C@H]8O)[C@@H](O)[C@H](O)[C@H]7O)C(C)(C)C6CC[C@@]5(C)[C@]3(C)C[C@H]4O)OC[C@H]2O)[C@H](O)[C@H](O)[C@H]1O (some centres not stated) |  | inactive [at 9.27 µM]
5 | COC(=O)c1cc(Br)cnc1N1CCC(NC2CCCCC2)C(O)C1 (configuration not stated) | inactive | 
6 | COC1C=C([C@@H]2CC=C3[C@@]4(C)C(CC[C@]32C)[C@@]2(C)C=CC(=O)C(C)(C)C2C[C@H]4OC(C)=O)C(=O)O1 (some centres not stated) | inactive | 
7 | CC1(C)CC[C@]2(C(=O)O[C@@H]3O[C@H](CO[C@@H]4O[C@H](CO)[C@@H](O)[C@H](O)[C@H]4O)[C@@H](O)[C@H](O[C@@H]4O[C@H](CO)[C@@H](O)[C@H](O)[C@H]4O)[C@H]3O)CC[C@]3(C)C(=CCC4[C@@]5(C)CC[C@H](O[C@@H]6OC[C@@H](O)[C@H](O)[C@H]6O)[C@@](C)(C(=O)O)C5CC[C@]43C)[C@@H]2C1 (some centres not stated) |  | inactive [at 9.27 µM]
